# Only some compounds are listed: those with a hit (about 0.41% of all), similar ones and a draw of the others.
# GAA glycogen – qHTS Assay for Inhibitors and Activators of Human alpha-Glucosidase Cleavage of Glycogen | Lysosomal alpha-glucosidase (Homo sapiens), P10253 | recombinant GAA, glycogen substrate, Amplex Red glucose oxidase fluorescence | Potency, µM (top dose mostly 76.4 µM), actives largely listed as inhibitors | 0.38% of 300,000 active;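 further: the screen sought inhibitors and activators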
#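 Recombinant human enzyme (4 nM); glycogen substrate; 37 C, 40 min, pH 5.0. Readout: coupled glucose oxidase/Amplex Red fluorescence.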
# Lamin A splicing – qHTS Assay for Modulators of Lamin A Splicing | HeLa LMNA splicing GFP/RFP minigene ratio, 48 h | Potency, µM (highest dose often 46.1 µM), usual class: inhibitors | 0.01% of 200,000 active; active means well fitted inhibition curve with a large enough effect in the signal ratio, with a control signal flat, not every such curve was filed as active; inconclusive means small, poorly fitted or top-dose-only effect, or effect the other way, or a change in a side signal; the % refers to the signal ratio
#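 S3 HeLa cells stably expressing lamin A-EGFP splicing minigene plus DsRed2, 600 cells/well, 48 h compound exposure at 37C. Laser-scanning cytometry; analysed as GFP (500-530 nm)/RFP (575-640 nm) total intensity ratio; 0.5% DMSO vehicle.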
# GAA inhib – qHTS Assay for Inhibitors of Human alpha-Glucosidase as a Potential Chaperone Treatment of Pompe Disease. Lysosomal alpha-glucosidase (Homo sapiens), P10253. purified human GAA, 4-MU-alpha-glucoside fluorescence. Potency, µM (highest dose often 76.9 µM), actives largely listed as inhibitors. 0.005% of 200,000 active. AID 1466, 2008
#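 Activity normalized between no-enzyme (basal) and enzyme-only wells. Conditions: 4 nM human enzyme, 400 uM fluorogenic substrate, citrate/phosphate pH 5.0 with Tween-20, 20 min room temperature, compounds up to 77 uM.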
# N370S GC – qHTS Assay for Inhibitors and Activators of N370S glucocerebrosidase as a Potential Chaperone Treatment of Gaucher Disease. N370S GC spleen homogenate, 4MU-glucoside fluorescence. Potency, µM (highest dose often 59.4 µM), actives largely listed as inhibitors. 0.092% of 330,000 active
# aGlu spleen mod – qHTS Assay for Inhibitors and Activators of Human alpha-Glucosidase From Spleen Homogenate; Lysosomal alpha-glucosidase (Homo sapiens), P10253; 0.006% of 240,000 active; Potency, µM (top dose mostly 79.9 µM), usual class: inhibitors; human spleen homogenate, 4-MU-alpha-glucoside fluorescence
#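 Human spleen homogenate (1 ug) with 4-methylumbelliferyl-alpha-D-glucopyranoside (1 mM final) in 50 mM citrate/phosphate pH 5.0, 0.01% Tween-20; 40 min at 37 C. Stopped at pH 10; 4-MU fluorescence Ex 365/Em 440 nm; AC50 by Hill fit.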
# A number is an active result; i = inactive; ? = inconclusive; nt = no result shown; [ ] = remark or other dose. Unless noted, the call rests on the fitted dose curve; in most records, active means well fitted curve in the direction sought with a large enough effect; inconclusive means small, poorly fitted or top-dose-only effect, or another doubt; inactive means no such curve, though single readings can be large; an effect the other way counts as inactive or inconclusive.
SMILES,GAA glycogen,Lamin A splicing,GAA inhib,N370S GC,aGlu spleen mod
Cc1ccc(SCc2cc(=O)c3c(=O)n(-c4ccccc4)[nH]c3[nH]2)cc1,10µM,nt,i,i,i
C/C(CC(=O)Nc1ccc(C)c(Cl)c1)=N\NC(=O)c1ccncc1,i,?,i,i,nt
O=C1/C(=C/c2ccc(O)c(O)c2)Oc2ccccc21,nt,nt,nt,i,i
O=C1Cc2cc(S(=O)(=O)N3CCN(c4ccc([N+](=O)[O-])cc4)CC3)ccc2N1,8.2µM,nt,nt,nt,nt
Cc1ccn2c(Nc3ccc(C(C)C)cc3)c(-c3cccnc3)nc2c1,16µM,nt,nt,nt,nt
COc1ccccc1N/N=C/c1c(CO)cnc(C)c1O,3.2µM,i,i,i,i
O=C1Cc2cc(S(=O)(=O)N3CCCCC3)ccc2N1,?,nt,nt,i,nt
O=C1Cc2cc(S(=O)(=O)N3CCN(c4cccc(C(F)(F)F)c4)CC3)ccc2N1,9.5µM,nt,nt,nt,nt
Cc1nnc(N/N=C/c2c(O)n(-c3cccc(C(F)(F)F)c3)c(=O)c3ccccc23)[nH]c1=O,25µM,?,i,i,i
O[C@@H]1CCN2Cc3ccccc3N=C12,nt,nt,nt,i,i
O=[N+]([O-])c1ccc(N2CCN(S(=O)(=O)c3ccccc3)CC2)cc1,i,nt,nt,i,nt
CC1C(=O)NN=C1C(=O)N/N=C\c1ccc(O)cc1O (centres undefined),i,i,i,i,i
Oc1ccc(/C=N/Nc2ncc(Br)cn2)c(O)c1,28µM,?,i,i,i
O=c1[nH]ncc(N/N=C\c2ccc(O)cc2O)c1Cl,2.5µM,nt,i,i,i
Cc1ccc(Nc2c(-c3ccc(C)o3)nc3ncccn23)cc1,?,nt,nt,i,i
O=C(NNS(=O)(=O)c1ccccc1)c1cc2cc3ccccc3nc2s1,22µM,i,i,i,i
Cc1cn2c(-c3cccnc3)nnc2s1,i,i,?,i,i
C/C(CC(=O)Nc1ccc(Cl)cc1Cl)=N\NC(N)=S,22µM,?,i,i,i
Cc1cccc(N2C(=O)C(Cl)=C(Nc3c(C)n(C)n(-c4ccccc4)c3=O)C2=O)c1C,?,i,i,i,i
O=C(CN1CCOc2ccccc21)NCc1ccco1,i,i,i[15.4 µM],i,i
O=c1nc(N/N=C/c2c[nH]c3ccccc23)cn[nH]1,i,nt,nt,i,i
Cc1ccccc1Nc1c(-c2ccccn2)nc2ccccn12,?,?,i,i,i
COc1cccc(CNn2c(-c3cccc(C)c3)nc3ccccc3c2=O)c1O,31µM,?,i,i,i
COc1ccc2sc(N(Cc3cccnc3)C(=O)C3COc4ccccc4O3)nc2c1 (centres undefined),nt,i,nt,nt,nt
Oc1ccc(/C=N/Nc2nccnc2Cl)c(O)c1,11µM,?,i,?,i
SMILES,GAA glycogen,Lamin A splicing,GAA inhib,N370S GC,aGlu spleen mod
COc1ccc(N/C(C)=C/C(=O)c2ccccc2)cc1,i,i,i,i,i
O=C1CCCC2=C1Sc1ccccc1N2,7.1µM,nt,nt,i,i
Cc1c(NC(=O)CN2CCN(c3ccc([N+](=O)[O-])cc3)CC2)c(=O)n(-c2ccccc2)n1C,i,i,i,i,i
CC(C)NC(=S)N/N=C/c1c[nH]c2ccccc12,i,?,i,i,i
Cc1c(NC(=O)CN2CCN(c3ccc(O)cc3)CC2)c(=O)n(-c2ccccc2)n1C,4µM,i,i,i,i
COc1ccc(C(=O)N/N=C/c2c(CO)cnc(C)c2O)cc1,i,?,i,i,i
COc1ccc(C(=O)/C=C(\C)Nc2ccc3c(c2)OCO3)cc1,35µM,i,i,i,i
COC(=O)[C@@H]1[C@H]2C[C@H]3c4[nH]c5ccccc5c4CCN3C[C@H]2CC[C@@H]1O,nt,nt,nt,i,i
Cc1[nH]c2ccccc2c1/C=N/NC(=S)NC(C)C,7.9µM,?,i,?,i
NNc1ccc2nnc(C(F)(F)C(F)(F)C(F)(F)F)n2n1,32µM,i,i,i,i
COc1ccc(NCN2C(=O)C3C4C=CC(C4)C3C2=O)cc1 (centres undefined),28µM,nt,i,i,i

# Source: PubChem BioAssay (National Center for Advancing Translational Sciences (NCATS))
